Source: PubChem BioAssay AID1117361 (Southern Research Institute, 2015)
Among all 3,600 compounds or so, about 900 (25%) were called active. The list is a sample of the results. Measured potencies and affinities stand elsewhere. A number with no mark means an inactive call. How the calls were made is not given here.

These compounds were tested against Protein Tat (Human immunodeficiency virus type 1 group M subtype B (isolate HXB2)) (UniProt P04608) (assay: inhibitors of Tat binding to TAR RNA, dose response, counter-screen for Vif-APOBEC3G degradation inhibitor project, biochemical, fluorescence polarization, FAM-labeled TAR RNA (AID 1117361)). Conditions: outcome: dose series up to 100 µM unless noted; series mostly up to 100 µM; inhibition: at the top concentration.

Question: For `O=C(NCc1ccc(F)cc1)C1CCCN1C(=O)NCc1ccccc1` (configuration not stated), which outcome is on record?
Answer: The outcome was “inactive”.

Question: How did the “inhibition” value turn out when `CCCC(c1nnnn1CC(=O)OCC)N(Cc1cc2c(C)cc(C)cc2[nH]c1=O)C1CCCC1` (configuration not stated) was run?
Answer: The value was 16.4%.

Question: `O=C(c1ccco1)N1CCN=C1SCc1ccccc1F` was tested. Which “inhibition” value did it give?
Answer: The value was 6.82%.

Question: `Cc1ccccc1S(=O)(=O)Cc1ccc(C(=O)NCCCN2CCC(C)CC2)o1` was tested. Which “inhibition” value did it give?
Answer: The value was 2.34%.

Question: Which “inhibition” value does the source give for `O=C(CCCCl)Nc1nc(-c2ccc3c(c2)OCCO3)cs1` here?
Answer: Its value is 4.12%.

Question: `CN(C)C(=O)c1cc(Cl)ccc1Sc1cc(Cl)ccc1Cl` was tested. Which “inhibition” value did it give?
Answer: The value was 4.77%.

Question: How did the outcome turn out when `COC(C[C@H]1O[C@@H]1[C@@H](O)COCc1ccccc1)OC` was run?
Answer: The outcome was “inactive”.

Question: For `N#Cc1nc(Cc2cccc3ccccc23)oc1NCc1ccc(F)cc1`, which outcome is on record?
Answer: Its outcome is “inactive”.

Question: For `Cc1nc(C(=O)N(C)C)nn1-c1cc(Cl)cc(Cl)c1`, which “inhibition” value is on record?
Answer: The value was 2.05%.

Question: For `CCC(=O)Nc1nc2ccc(NC(C)=O)cc2s1`, which outcome is on record?
Answer: The outcome was “inactive”.

Question: `CC(C)c1ccccc1N1CC(C(=O)O)CC1=O` (configuration not stated) was tested. Which outcome did it give?
Answer: Its outcome is “inactive”.

Question: How did the “inhibition” value turn out when `COc1ccc(/C(O)=C2/C(=O)C(=O)N(c3ccccn3)C2c2ccc(F)cc2)cc1` (configuration not stated) was run?
Answer: Its value is 9.69%.

Question: For `COc1cc(C2C(C(=O)c3ccco3)=C(O)C(=O)N2c2cc(C)on2)cc(Br)c1O` (configuration not stated), which “inhibition” value is on record?
Answer: The value was 27.7%.

Question: `O=C(C1CCCC1)N1CCCC(Nc2ccc(F)cc2)C1` (configuration not stated) was tested. Which “inhibition” value did it give?
Answer: Its value is 1.67%.

Question: Which outcome does the source give for `COc1ccccc1N1CCN(C(=O)c2cc(-c3cccs3)on2)CC1` here?
Answer: The outcome was “inactive”.

Question: `O=C(c1cc(-c2cccs2)on1)N1CCCCC1` was tested. Which “inhibition” value did it give?
Answer: Its value is 4.73%.

Question: With `COc1cccc2sc(N(C)c3ccccc3)nc12` as the compound, how does the outcome read?
Answer: The outcome was “inactive”.

Question: With `CC1CCN(S(=O)(=O)c2cc(Br)cc(C(=O)NC3=NCCS3)c2)CC1` as the compound, how does the “inhibition” value read?
Answer: Its value is 4.05%.

Question: With `C=CCNC(=O)c1ccncc1` as the compound, how does the “inhibition” value read?
Answer: Its value is 2.03%.

Question: How did the outcome turn out when `COc1cc(/C=N/NC(=O)c2ccc(NS(=O)(=O)c3cccs3)cc2)cc(OC)c1O` was run?
Answer: Its outcome is “inactive”.

Question: Which outcome does the source give for `CCn1cc(C(=O)N2CCOCC2)c(=O)c2cc(S(=O)(=O)N(C)C3CCCCC3)ccc21` here?
Answer: The outcome was “inactive”.

Question: For `CSc1cccc(NC(=O)CN(c2cc(C)ccc2C)S(C)(=O)=O)c1`, which “inhibition” value is on record?
Answer: Its value is 6.08%.

Question: How did the “inhibition” value turn out when `CSc1cccc(NC(=O)C(C)C)c1` was run?
Answer: Its value is 19%.

Question: With `CCOC(=O)C1CCN(C(=O)c2ccc(Cl)c(S(=O)(=O)N3CCOCC3)c2)CC1` as the compound, how does the “inhibition” value read?
Answer: The value was 13%.

Question: Which “inhibition” value does the source give for `O=C(N/N=C/c1ccc(F)cc1)c1ccc(Br)cc1` here?
Answer: The value was 13.6%.

Question: With `CSCC[C@H](NC(=O)NCc1ccccc1F)C(=O)O` as the compound, how does the “inhibition” value read?
Answer: Its value is 2.03%.

Question: `O=C(O)c1ccccc1NS(=O)(=O)c1ccccc1C(F)(F)F` was tested. Which “inhibition” value did it give?
Answer: Its value is 1.36%.

Question: How did the “inhibition” value turn out when `COc1ccc(NC(=O)c2cccnc2C(=O)O)c(OC)c1` was run?
Answer: The value was 4.95%.

Question: How did the outcome turn out when `Cc1cc(=O)[nH]c2c1c(C)nn2C1CCCC1` was run?
Answer: Its outcome is “inactive”.

Question: With `Cc1ccc2c(c1)c(=O)c1c3n2CCN(C(=O)CCl)C3CC1` (configuration not stated) as the compound, how does the “inhibition” value read?
Answer: Its value is 16.4%.

Question: How did the outcome turn out when `O=C(COC(=O)c1ccccc1OC(F)F)Nc1ccc2[nH]c(=O)[nH]c2c1` was run?
Answer: Its outcome is “inactive”.

Question: For `CCN(CC)C(=O)c1sc(NC(=O)c2ccc(Br)o2)c(C(=O)OC)c1C`, which “inhibition” value is on record?
Answer: Its value is 5.46%.

Question: For `CCc1c(C(=O)NCc2ccccc2Cl)[nH]c(C)c1C(C)=O`, which outcome is on record?
Answer: The outcome was “inactive”.

Question: How did the outcome turn out when `C=CCNC(=O)c1ccccc1Cl` was run?
Answer: The outcome was “inactive”.

Question: How did the “inhibition” value turn out when `Nc1ccc(Sc2cc(Cl)nc(N)n2)cc1` was run?
Answer: Its value is 4.05%.

Question: Which “inhibition” value does the source give for `O=C(Cn1ccc([N+](=O)[O-])n1)N1CCCc2ccccc21` here?
Answer: Its value is 2.03%.

Question: Which outcome does the source give for `O=C(CSc1nc(N2CCCCC2)nc(N2CCCCC2)n1)N1CCc2ccccc21` here?
Answer: Its outcome is “inactive”.

Question: How did the outcome turn out when `CCCCNC(=O)CN1C(=O)CSc2ccc(S(=O)(=O)N3CCOCC3)cc21` was run?
Answer: Its outcome is “inactive”.

Question: For `CO/N=C/C(=N\Nc1ccc(OC)cc1)C(=O)c1ccc(OC)cc1`, which “inhibition” value is on record?
Answer: Its value is 5.46%.

Question: With `COc1ccc(C(=O)C2CCCN(C(=O)c3cnsn3)C2)c(C)c1` (configuration not stated) as the compound, how does the outcome read?
Answer: Its outcome is “inactive”.

Question: `CC(=O)c1ccc(-c2nnc(CCC(=O)N(C)Cc3c(C)nc4ccccn34)o2)s1` was tested. Which “inhibition” value did it give?
Answer: Its value is 4.95%.

Question: Which outcome does the source give for `CN(C(=O)CSc1ncnc2sccc12)C1CCCCC1` here?
Answer: Its outcome is “inactive”.

Question: `O=C(/C=C/c1ccccc1)NC(NC(=S)Nc1cc(Cl)ccc1Cl)C(Cl)(Cl)Cl` (configuration not stated) was tested. Which outcome did it give?
Answer: The outcome was “inactive”.

Question: With `O=C(O)c1cccc(NCc2ccncc2)c1` as the compound, how does the “inhibition” value read?
Answer: Its value is 20.9%.

Question: Which “inhibition” value does the source give for `COC(=O)c1cccc(NC(=O)c2cccc(OC)c2)c1` here?
Answer: Its value is 4.05%.

Question: `COC(=O)c1ccc(NC(=O)COc2cccc(-n3cnnn3)c2)cc1` was tested. Which “inhibition” value did it give?
Answer: Its value is 6.35%.

Question: `CC(=O)Nc1ccc2c(c1)Cc1cc(N3C(=O)C=CC3=O)ccc1-2` was tested. Which outcome did it give?
Answer: The outcome was “inactive”.

Question: For `CCOc1ccc(C2=[N+]([O-])C(C)(C)N(O)C2(C)C)cc1`, which “inhibition” value is on record?
Answer: The value was 3.41%.

Question: With `CCCCn1nnc(NC(=O)c2ccc(-c3cccc(Cl)c3)o2)n1` as the compound, how does the “inhibition” value read?
Answer: Its value is 0.68%.

Question: How did the “inhibition” value turn out when `CC1(C)CC(=O)c2cc(OCC(=O)NCc3cccnc3)ccc2O1` was run?
Answer: Its value is 8.11%.

Question: For `CCOC(=O)/C(=C\c1ccccc1)NC(=O)c1ccccc1`, which outcome is on record?
Answer: The outcome was “inactive”.

Question: `CCOC(=O)/C(=C/c1c2ccccc2cc2ccccc12)NC(=O)c1ccccc1` was tested. Which “inhibition” value did it give?
Answer: Its value is 3.38%.

Question: Which “inhibition” value does the source give for `COc1ccc(S(=O)(=O)NCc2ccccn2)cc1` here?
Answer: The value was 4.05%.

Question: With `Cc1cccc(C)c1NS(=O)(=O)c1c(C)[nH]c(=O)[nH]c1=O` as the compound, how does the “inhibition” value read?
Answer: Its value is 6.14%.

Question: With `COc1ccc(CNc2ncnc(N)n2)cc1` as the compound, how does the “inhibition” value read?
Answer: Its value is 5.41%.

Question: With `CCCC(=O)Nc1ccccc1NC(C)=O` as the compound, how does the “inhibition” value read?
Answer: The value was 4.05%.

Question: `CC(C)CC(NC(=O)CCl)c1ccccc1` (configuration not stated) was tested. Which outcome did it give?
Answer: The outcome was “inactive”.
